Test results as given in PubChem BioAssay (NCI).
About 83,000 compounds went through this panel and 20% of them were active in at least one assay; those are over-represented in the sample as a whole.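 Testing used 96-well plates and a 48-hour single-concentration exposure. Example: -40 means 40% of the starting cells died.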 Values without a mark were called inactive. Calls of active or inactive are those of the source.

test system: SNB-19 CNS; assay: NCI-60 one-dose screen, 48 h (100 = growth as untreated, 0 = no growth, -100 = all killed); conditions: 10 µM unless noted
Experimental: Growth inhibition of the SNB-19 human tumor cell line is measured as a screen for anti-cancer activity. Cells are grown in 96 well plates and exposed to the test compound for 48 hours. Compounds are tested at a single concentration, which is 10^-5 M for most compounds. The reported endpoint is percent growth (GI% or GIPRCNT), where numbers from 0 - 100% represent growth inhibition, and numbers from -100% - 0 represent cell death. For example, a value of 40 represents 60% growth inhibition. A value of 0 means no net growth occurred over the course of the experiment. A value of -40 indicates 40% of cells at the beginning of the experiment died by the end of the experiment. A value of -100 means all cells are dead at the end of the experiment.
NCI-60 Human Tumor Cell Lines Screen was performed using the standard one-dose NCI protocol, which is described in more detail at https://dtp.cancer.gov/discovery_development/nci-60/default.htm.
Compounds with GIPRCNT values below 10 were considered active. Activity score was based on GIPRCNT using the following formula: […]
Score is 0 for GIPRCNT values of 100 or above, 50 for GIPRCNT values of 0, and 100 for GIPRCNT values of -100.

Structure (SMILES) | growth
CN(C)CCN1C(=O)c2cccc3c(/C=C/CN4C(=O)c5cccc6cccc(c56)C4=O)ccc(c23)C1=O | 18.7%
CCS/C(Nc1ccccc1)=C(\C#N)C(=O)Nc1ccc(OC)cc1 | 23.1%
COc1cccc(/C=C/C(=O)c2cc3c(N)c(C(=O)Nc4cccc5ccccc45)sc3nc2C)c1 | -18.8% (active)
Cc1nc2sc(C(=O)Nc3cccc(Br)c3C)c(N)c2cc1C(O)c1ccccc1 (stereo not given) | 25.4%
N#C/C(=C\c1ccc([N+](=O)[O-])cc1)n1nnc2cc(F)c(F)cc21 | 69%
O=C(Cn1nnc2ccccc21)N/N=C/c1c[nH]c2ccccc12 | 41.3%
Oc1c(CN2CCOCC2)cc(COCc2ccccc2)c2cccnc12 | 35.7%
O=C(Nc1ccccc1N1CCCC1=O)c1oc2ccc(F)cc2c1-c1cnn(-c2ccccc2)c1 | 54.5% [50 µM]
O=C(Nc1ccc(Br)cc1)C1=NCCCCN1 | 97.3%
[2H]C([2H])([2H])Oc1ccc(F)cc1/C=C/C(=O)/C=C(O)/C=C/c1cc(F)ccc1OC([2H])([2H])[2H] | 91.8%
COc1ccc(Cn2cc3c(c2-c2ccccc2)CCc2cnoc2-3)cc1 | 39.8%
Cc1ccc(Cl)cc1NC(=O)c1sc2nc3c(cc2c1N)C(=O)CCC3 | 68.1%
Cc1nc2c(c(=O)[nH]1)C(c1ccccc1)c1ccc3ccccc3c1O2 (stereo not given) | 30.8%
CN1C(=O)/C(=C/c2ccc(C(=O)Nc3ncc(Cc4cccc(Cl)c4)s3)cc2)SC1=S | 73.5%
COc1ccc(/C=C/c2ccc3ccccc3n2)c(OC)c1 | 83.2%
Cc1ccc(-c2csc(NC(=O)c3ccccc3CN3C(=O)c4ccccc4C3=O)n2)cc1 | 91.8%
Cc1ccc(/C=C/C(=O)c2cccc(OCCCOc3cccc(C(=O)/C=C/c4ccc(C)cc4)c3)c2)cc1 | 77.2%
O=C(CCCCCNC(=O)c1cc(=O)c(O)co1)Nc1ccccc1 | 101%
COc1ccc(C[n+]2c3ccccc3n3c4ccc(N)cc4ccc32)c(OC)c1OC | 15.5%
Nc1[nH]n2cc(-c3ccc(F)cc3)nc2c1N=Nc1ccc(S(N)(=O)=O)cc1 | 86.4%

Structure (SMILES) | growth
O=C(Nc1ncc(Cc2cc(C(F)(F)F)ccc2Cl)s1)c1cccs1 | 65%
CSC(SC)=C(C#N)c1nc2ccccc2s1 | 66.9%
NC1(CO)COC(c2ccccc2)OC1 (stereo not given) | 111%
CC1(C)CC2=C3C=C[C@@H]4[C@@]5(C)CCC(=O)C(C)(C)[C@@H]5CC[C@@]4(C)[C@]3(C)CC[C@@]2(C(=O)O)C[C@H]1O | 32.1%
O=C(Nc1ccccc1O)c1ccc(CNC(=O)c2ccsc2Nc2ccnc(C(F)(F)F)c2)cc1 | 52.3%
Cc1ccc2c(-n3nc(C#N)c(C#N)c3N)cc(=O)[nH]c2c1 | 88.6%
S=c1nc2oc(-c3ccccc3)c(-c3ccccc3)c2c(/N=C\c2ccco2)[nH]1 | 95.2%
CSc1nn2c(-c3ccc4ccccc4c3)ccnc2c1C#N | 18.3%
Cc1ccc(CNc2ccc3nc(CCC(C)C)[nH]c3c2)cc1 | 89%
Cc1ccc(-c2nc(-c3cn(C)c4ncccc34)cs2)cc1 | -21.1% [100 µM] (active)
CCOC(=O)c1ccccc1-c1c2ccc(=[N+](C)C)cc-2oc2cc(N(C)C)ccc12 | 18.2%
c1nc2ccc(-c3cc4ccc5[nH]ncc5c4c4c3CCCC4)cc2[nH]1 | 74.9%
O=C1c2ccccc2C(=O)C1c1ccc(Br)cc1 | 104%
C#CCn1cnc2cnc(Nc3cccc(NC(=O)C=C)c3)nc21 | 88.3% [6.25 µM]
Cc1c(Cl)cccc1C(=O)Nc1nc2c(s1)CN(C(=O)c1ccc(C(F)(F)F)cc1)CC2 | 34.6%
CC/C(Cc1ccccc1)=C(\c1ccc(OCCCN(C)C)cc1)c1ccc(OC(=O)NCc2ccccc2)cc1 | 76.3%
O=c1c2c3c(sc2n2c(-c4cc(-c5ccccc5)no4)nnc2n1Cc1ccccc1)CCCC3 | 55.7%
CC(C)(C)c1cc(Cl)c(O)c(CNCCO)c1 | 113%
O=C1/C(=C2\SC(=S)N(C3CC3)C2=O)SC(=S)N1C1CC1 | 99.2%
C[C@]1(O)CC(=O)[C@]2(O)C3=C(C=C[C@]2(O)C1)C(=O)c1c(O)cccc1C3=O | 101%
